Data taken from PubChem BioAssay (NCATS).
Where “and” joins values, the source holds several entries; their conditions need not be identical. Identical values can stand only once. Results filed as inconclusive are left out. A call without a number means that no potency is given here. Calls of active or inactive are those of the source. Unless noted, the call rests on the fitted dose curve; in most records, active means well fitted curve in the direction sought with a large enough effect; inconclusive means small, poorly fitted or top-dose-only effect, or another doubt; inactive means no such curve, though single readings can be large; an effect the other way counts as inactive or inconclusive.

Tests used:
[1] = Cell Viability - BJ (AID 421; calls by dose curve;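 further: potency means the concentration at half of the fitted maximal effect; cells exposed to compound for 40 hours at 37 °C before readout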); conditions: BJ fibroblast viability, qHTS
Summary of the method: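 Luminescent ATP signal (CellTiter-Glo, 20 min at room temperature) served as the read-out of viable BJ cells after 40 hours of compound treatment. Responses were scaled between DMSO and 100 uM tamoxifen, and AC50 values were obtained by Hill modeling.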

[2] = Cell Viability - Mesenchymal (AID 546); conditions: mesenchymal cells viability, qHTS; activity change, negative = cytotoxicity: at 91.7 µM (top of the series);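 further: cells exposed to compound for 40 hours before reading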
Summary of the method: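 Human kidney mesenchymal cells from normal renal glomeruli, 1000 cells/well, rested 5 hr at 37 °C, then treated 40 hr at 37 °C in complete medium. Cellular ATP read by CellTiter-Glo luminescence; AC50 from Hill-equation fits.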

[3] = MultiTox-Fluor Cytotoxicity Assay - LYMP1-002 - Live Cells (AID 955)
Summary of the method: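 Human lymphoblastoid LYMP1-002 cells, 2500/well in complete medium, rested 5 hr at 37 C, then exposed to compounds for 16 hr at 37 C. Live-cell protease cleavage of GF-AFC read by fluorescence (Ex/Em 405/510) after 60 min at room temperature; AC50 from Hill fits.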

[4] = MultiTox-Fluor Cytotoxicity Assay - LYMP1-003 - Live Cells (AID 962); further: potency means the concentration at half of the fitted maximal effect
Summary of the method: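 LYMP1-003 human lymphoblastoid cells (2500/well) in complete medium were preincubated 5 hr at 37 C, then exposed to compounds for 16 hr at 37 C. Live-cell protease cleavage of GF-AFC read by fluorescence (Ex/Em 405/510); AC50 from Hill fits.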

[5] = Cell Viability - LYMP1-003 - Assay at 40 hr (AID 964); further: nearly all actives have a fitted effect of over 60% in size; further: potency means the concentration at half of the fitted maximal effect
Summary of the method: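 Human lymphoblastoid LYMP1-003 cells, 2500/well in complete medium, rested 5 hr at 37 C, then exposed to compounds for 40 hr at 37 C. Viability read as intracellular ATP by CellTiter-Glo luminescence; AC50 from Hill fits of concentration-response data.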

[6] = Cell Viability - LYMP2-009 (AID 968); further: nearly all actives have a fitted effect of over 55% in size; further: potency means the concentration at half of the fitted maximal effect
[7] = Cell Viability - LYMP2-011 (AID 969); further: nearly all actives have a fitted effect of over 60% in size; further: potency means the concentration at half of the fitted maximal effect
Summary of the method: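 Human lymphoblastoid cells (2500/well) were plated in complete medium, preincubated 5 hr at 37 C, then exposed to compounds for 24 hr at 37 C. Intracellular ATP was read by CellTiter-Glo luminescence, and AC50 came from Hill-equation concentration-response fits.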

[8] = Cell Viability - LYMP2-013 (AID 970); further: nearly all actives have a fitted effect of over 55% in size; further: potency means the concentration at half of the fitted maximal effect
Summary of the method: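 Human lymphoblastoid cells, 2500/well, were preincubated 5 hr at 37 C, then treated with compounds for 24 hr at 37 C in complete medium. Intracellular ATP was read by CellTiter-Glo luminescence; AC50 from Hill-equation fits of concentration-response data.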

[9] = Cell Viability - LYMP2-019 (AID 973); further: nearly all actives have a fitted effect of over 55% in size; further: potency means the concentration at half of the fitted maximal effect
Summary of the method: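 Human lymphoblastoid cells were seeded at 2500 cells/well, preincubated 5 hr at 37 C, then exposed to compounds for 24 hr at 37 C in complete medium. Intracellular ATP was measured by CellTiter-Glo luminescence; AC50 from Hill fits.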

[10] = Cell Viability - LYMP2-021 (AID 974);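 further: compound exposure lasts 24 hours at 37 °C; nearly all actives have a fitted effect of over 55% in size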; further: potency means the concentration at half of the fitted maximal effect
Summary of the method: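 Human lymphoblastoid cells (2500/well) were preincubated 5 hr at 37 C, then exposed to compounds for 24 hr at 37 C in complete medium. Intracellular ATP was read by CellTiter-Glo luminescence; AC50 came from Hill-equation fits of concentration-response data.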

[11] = Cell Viability - LYMP2-025 (AID 976); further: potency means the concentration at half of the fitted maximal effect
Summary of the method: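 Human lymphoblastoid LYMP2-025 cells (2500/well) were pre-incubated 5 hr at 37 C, then treated with compounds for 24 hr at 37 C in complete medium. Viability was read as intracellular ATP by CellTiter-Glo luminescence; AC50 from Hill fits.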

[12] = Cell Viability - LYMP2-002 (AID 977);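 further: compound exposure lasted 24 h at 37 °C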; further: potency means the concentration at half of the fitted maximal effect
Summary of the method: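 Human lymphoblastoid LYMP2-002 cells, 2500 per well, exposed to compounds for 24 h at 37 C in complete medium; viability read as intracellular ATP by CellTiter-Glo luminescence, AC50 from Hill fits.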

[13] = Cell Viability - LYMP2-006 (AID 978); further: nearly all actives have a fitted effect of over 60% in size; further: potency means the concentration at half of the fitted maximal effect
Summary of the method: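 In this cytotoxicity screen, the human lymphoblastoid line grew in complete medium with test compounds for 24 hr at 37 C. Cellular ATP served as the viability signal.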

[14] = Cell Viability - LYMP2-008 (AID 980); further: nearly all actives have a fitted effect of over 60% in size; further: potency means the concentration at half of the fitted maximal effect
Summary of the method: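 Human lymphoblastoid cells (2500/well) were plated, held 5 hr at 37 C, then exposed to compounds for 24 hr at 37 C in complete medium. Intracellular ATP was read by CellTiter-Glo luminescence; AC50 from Hill-fitted concentration-response.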

[15] = Cell Viability - LYMP2-012 (AID 982); further: potency means the concentration at half of the fitted maximal effect
[16] = Cell Viability - LYMP2-022 (AID 987); further: nearly all actives have a fitted effect of over 55% in size; further: potency means the concentration at half of the fitted maximal effect
Summary of the method: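 Human lymphoblastoid cells, 2500/well, preincubated 5 hr at 37 C, then exposed to compounds over a concentration range for 24 hr at 37 C in complete medium. Viability read as intracellular ATP by CellTiter-Glo luminescence after 30 min at room temperature; AC50 from Hill fits.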

[17] = qHTS assay for small molecule agonists of retinoid X receptor alpha signaling (AID 588544); conditions: HEK293T RXRa-UAS-bla, beta-lactamase reporter, 18 h; 530 nm emission
[18] = qHTS assay for environmental chemicals that activate the Aryl hydrocarbon Receptor (AhR) signaling pathway (AID 651777); conditions: 1A2-DRE human hepatoma cells, luciferase, 24 h; activation: stronger effect = higher value; further: nearly all actives have a fitted effect of over 15% in size
Summary of the method: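 AhR activation is scored as a rise in luciferase from a stable DRE–CYP1A2 promoter construct in human hepatoma cells. Treatment lasts 24 hr at 37 C; detection uses One-Glo after 30 min at room temperature.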

[19] = qHTS assay for small molecule agonists of the antioxidant response element (ARE) signaling pathway measured by Nrf2-dependant transcriptional activity (AID 720636; active means well fitted curve in the direction sought with a large enough effect in the repeat runs; an effect the other way counts as inactive or inconclusive;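 further: HepG2 cells with an ARE-driven luciferase reporter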)
Summary of the method: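 First, ARE-luc HepG2 cells attached for 6 hr at 37 C in 1% dialyzed FBS medium. Next, compound or DMSO was added and incubated 16 hr. Finally, ONE-Glo reagent was added and luminescence measured after 30 min.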

Row | Structure (SMILES) | Potency [1] | Potency [2] | outcome [3] | Potency [4] | Potency [5] | Potency [6] | Potency [7] | Potency [8] | Potency [9] | Potency [10] | Potency [11] | Potency [12] | Potency [13] | Potency [14] | Potency [15] | Potency [16] | max response [17] | activation [18] | Potency [19]
1 | NC(=O)Nc1nc2ccccc2[nH]1 | > 92 µM (inactive) | inactive | inactive | inactive | inactive | inactive | inactive | inactive | inactive | inactive | inactive | inactive | inactive | inactive | inactive | inactive | -1.01% | 5.33% (inactive) | inactive
2 | O=C(Cl)c1ccc([N+](=O)[O-])cc1 | > 92 µM (inactive) | inactive | inactive | inactive | inactive | inactive | inactive | inactive | inactive | inactive | inactive | inactive | inactive | inactive | inactive | inactive | -12.7% | – | inactive
3 | O=c1[nH]ncc2ccccc12 | > 92 µM (inactive) | inactive | inactive | inactive | inactive | inactive | inactive | inactive | inactive | inactive | inactive | inactive | inactive | inactive | inactive | inactive | 10.5% | 0.167% (inactive) | inactive
4 | Nc1ccccc1O | > 92 µM (inactive) | inactive | inactive | – | – | inactive | inactive | inactive | inactive | inactive | inactive | inactive | inactive | inactive | inactive | – | 23.5% | – | inactive
5 | OCC(CO)(CBr)CBr | > 92 µM (inactive) | inactive | inactive | inactive | inactive | inactive | inactive | inactive | inactive | inactive | inactive | inactive | inactive | inactive | inactive | inactive | 0.243% and -1.22% | 0.992% (inactive) and 2.31% (inactive) | inactive
6 | CCCCCCCCOc1ccc(C(=O)O)cc1 | > 92 µM (inactive) | inactive | inactive | inactive | inactive | inactive | inactive | inactive | inactive | inactive | inactive | inactive | inactive | inactive | inactive | inactive | -15.5% | 8.38% (inactive) | inactive
7 | c1c[nH]cn1 | > 92 µM (inactive) | inactive | inactive | inactive | inactive | inactive | inactive | inactive | inactive | inactive | inactive | inactive | inactive | inactive | inactive | inactive | 1.75% | -1.48% (inactive) | inactive
8 | C=CC(=O)CC | > 92 µM (inactive) | inactive | inactive | inactive | inactive | inactive | inactive | inactive | inactive | inactive | inactive | inactive | inactive | inactive | inactive | inactive | -11.5% | 1.17% (inactive) | inactive
9 | CCCCC(CC)COP(=O)(OCC(CC)CCCC)OCC(CC)CCCC (centres undefined) | > 92 µM (inactive) | inactive | inactive | inactive | inactive | inactive | inactive | inactive | inactive | inactive | inactive | inactive | inactive | inactive | inactive | inactive | -2.54% | -1.66% (inactive) | inactive
10 | c1ccc(COCc2ccccc2)cc1 | > 92 µM (inactive) | inactive | inactive | inactive | inactive | inactive | inactive | inactive | inactive | inactive | inactive | inactive | inactive | inactive | inactive | inactive | -5.39% | -0.601% (inactive) | inactive
11 | C=CC(=O)OCCCCCCOC(=O)C=C | – | – | – | 50.1 µM (active) | 39.8 µM (active) | 39.8 µM (active) | 39.8 µM (active) | 39.8 µM (active) | 50.1 µM (active) | 39.8 µM (active) | 50.1 µM (active) | 50.1 µM (active) | 50.1 µM (active) | 50.1 µM (active) | 39.8 µM (active) | 39.8 µM (active) | 3.42% | -0.448% (inactive) and 0.963% (inactive) | inactive
12 | COc1ccc(C)cc1N | > 92 µM (inactive) | inactive | inactive | inactive | inactive | inactive | inactive | inactive | inactive | inactive | inactive | inactive | inactive | inactive | inactive | inactive | -1.98% | 3.33% (inactive) | inactive
13 | O=C(O)/C=C/c1ccc(/C=C/C(=O)O)cc1 | > 92 µM (inactive) | inactive | inactive | inactive | inactive | inactive | inactive | inactive | inactive | inactive | inactive | inactive | inactive | inactive | inactive | inactive | 9.62% | 0.407% (inactive) | inactive
14 | CC(=O)CC(=O)Nc1ccccc1 | > 92 µM (inactive) | inactive | inactive | inactive | inactive | inactive | inactive | inactive | inactive | inactive | inactive | inactive | inactive | inactive | inactive | inactive | 6.79% and 6.65% | 1.24% (inactive) and 1.64% (inactive) | inactive
15 | Cc1cc(-c2ccc(N=Nc3cc(S(=O)(=O)O)c4ccccc4c3N)c(C)c2)ccc1N=Nc1cc(S(=O)(=O)O)c2ccccc2c1N | – | – | inactive | inactive | – | – | – | – | inactive | – | – | – | – | – | – | inactive | -22% | 0.307% (inactive) | inactive
16 | CCCCCCCC/C=C\CCCCCCCC(=O)N(CCO)CCO | > 92 µM (inactive) | – | inactive | inactive | inactive | inactive | inactive | inactive | – | inactive | inactive | inactive | inactive | inactive | inactive | inactive | 13.2% | 2.99% (inactive) | inactive
17 | CCN(CC)c1ccc2c(C)cc(=O)oc2c1 | > 92 µM (inactive) | inactive | – | inactive | inactive | inactive | inactive | inactive | inactive | inactive | inactive | inactive | inactive | inactive | inactive | inactive | – | 6.67% (inactive) | inactive
